# Results taken from PubChem BioAssay AID686971 (National Center for Advancing Translational Sciences (NCATS), 2013).
# About 7,500 (2.1%) of roughly 360,000 compounds were called active. Inconclusive results (about 8%) are left out. For the sample, actives were picked, then their nearest neighbours and some compounds at random. A number with no mark means an inactive call. Calls come from the whole dose curve; as a rule, active = well fitted cell-killing curve with a large enough effect; inconclusive = small, poorly fitted or top-dose-only effect, or effect the other way, or another doubt; inactive = no such curve, though single readings can be large or run the other way.
# Experiment: qHTS for induction of synthetic lethality in tumor cells producing 2HG: qHTS for the HT-1080-IDH1KD cell line
# Conditions: HT-1080 IDH1 knockdown viability, ATP luminescence, 48 h; series mostly up to 46.1 µM; activity, negative = toxicity: at the top concentration
# From the text: Unbiased genomic sequencing for 22 glioma genomes found recurrent mutation of IDH1 on chromosome 2q33, a gene encoding the cytosolic isoform of IIDH1 associated with the tri-carboxylic acid cycle (TCA) that catalyzes the oxidative decarboxylation of isocitrate, yielding alpha-ketoglutarate and CO2 via NADP+ to NADPH conversion. Subsequent studies confirmed the recurrent IDH mutations in up to 70% of secondary gliomas and in 10% of AML cases. In addition, the somatic mutation of cancer-associated IDH1 is a point mutation resulting in various amino-acid substituents at Arginine132 (IDH1 R132), a key residue found in the enzyme's active site that when mutated, results in the loss-of-function in metabolizing isocitrate but confers a gain-of-function to produce the oncometabolite 2-hydroxyglutarate (2HG). This in effect defines IDH1 as an oncogene and provides an extraordinary opportunity to discover chemical probes against mutant IDH1 that may translate into much needed new therapies for glioma and AML patients.
# This assay aims to perform a synthetic-lethal screen for chemical probes specific for 2HG-producing tumor cells using matched paired cell lines (1) HT-1080-NT fibrosarcoma cell line that overproduces 2HG and (2) HT-1080-IDH1KD cell line which has IDH1 expression knocked-down. Desirable compounds are toxic to the NT fibrosarcoma cell line but not to the IDH1KD cell line. The data in this AID corresponds to the results of the qHTS against the HT-1080 IDH1KD cell line.
# [1] Dang L, Jin S, Su SM. IDH mutations in glioma and acute myeloid leukemia. Trends of Mol Med. 2010; 16(9): 387-97.
# [2] Dang L et al. Cancer-associated IDH1 mutations produce 2-hydroxyglutarate. Nature. 2010; 465(7300):966.
# Molecular Libraries Probe Production Centers Network [MLPCN]
# NIH Chemical Genomics Center [NCGC]
# Assay Submitter (PI): Lenny Dang Ph.D., Agios Pharmaceuticals
# Suspensions of trypsinized HT-1080-IDH1KD cells were dispensed into white, tissue culture-treated, solid 1536-well plates at 5uL/well (750 cells/well final concentration) in RPMI medium supplemented with 5% FBS. Plates were incubated at 37 degrees C for 2 hours, after which 23 nL of compounds or DMSO were delivered to each well using a pin tool. Plates were then incubated at 37 degrees C for an additional 48 hours. CellTiter-Glo viability reagent (Promega) was dispensed into wells (2.5uL/well) and incubated at room temperature for 10 minutes. The plates were measured on a PerkinElmer ViewLux plate reader for luminescent signal (clear filter, 1 sec exp.). DMSO-treated control wells and media-only (no cells) control wells were used to normalize %Activity of identified toxic compounds; DMSO-treated wells corresponded to 0%Activity (100% viability), while media-only controls were used to normalize 100%Activity (0% viability). To minimize variability between cell lines, both HT-1080-NT and HT-1080-IDH1KD lines were dispensed and treated with identical compound series in single batches.
# Concentration-response curves were fitted to the signals arising from the resulting luminescence. The concentration-effect curves were then classified based on curve quality (r2), response magnitude and degree of measured activity, and compounds were subsequently categorized based on their curve class.
# Potency is the fitted concentration of half-maximal effect.
Compound,"activity, negative = toxicity",Potency
COc1cccc(OCCOc2cccc(/C=N/n3cnnc3)c2)c1,-5.79%,
Cn1nccc1C(=O)NC1CCCc2c1cnn2-c1ccc(F)cc1F (stereo not drawn),,0.92 µM (active)
Cn1nccc1NC(=O)Nc1ccc(OC(F)(F)F)cc1,-2.7%,
CSc1ccc(CNC(=O)C2(C)CCCN2C)cc1 (stereo not drawn),-1.05%,
C/C(=N\NC(=S)NC(C)C)c1ccc(C(C)(C)C)cc1,,16.4 µM (active)
CCOC(=O)N(C)c1c(CC)nc2c(OCc3ccccc3C(=O)OC)cccn12,-3.5%,
COc1ccccc1N1CCN(C(=O)c2c(-c3c(Cl)cccc3Cl)noc2C)CC1,-2.34%,
CCN1C(=O)[C@H]2[C@@H](c3ccc(C(F)(F)F)cc3)N[C@]3(CCCN(Cc4ccc(Br)cc4)C3=O)[C@H]2C1=O,-12.4%,
Cc1cccc(CNC(=O)c2sc(=O)n(Cc3ccccc3C)c2C)c1,-6.96%,
CCOc1cc(-c2cc(-c3ccc(NC(C)=O)cc3)nc(N)c2C#N)ccc1O,-15.5%,
COc1ccc(Br)cc1/C=N/NC(=O)c1cccc(S(=O)(=O)N2CCOCC2)c1,-20.3%,
c1ccc(Cn2nnc3c(N4CCCCC4)ncnc32)cc1,-5.29%,
COc1ccc(CNc2nc(NCc3ccc(OC)cc3)c3ncn(C4CCCC4)c3n2)cc1,,4.61 µM (active)
CN1c2ccc(C=O)c3c(C=O)ccc(c23)N(C)C1(C)C,,11.6 µM (active)
Cc1ccc(C(=O)OCC(=O)NC2CCCCCCC2)cc1C,14.4%,
O=C1NC[C@@H](CCCCN2CCN(CCc3ccc(O)cc3)C(=O)C2=O)N(CC2CCCCC2)C1=O,3.65%,
COc1ccc(CN2C(=O)C(CC(=O)NCCCCc3ccccc3)CC(C(=O)N3CCOCC3)=C2C)cc1 (stereo not drawn),8.09%,
CCC(C)Sc1nc2c(c(=O)[nH]c(=O)n2C)n1CC(O)COc1cccc2ccccc12 (stereo not drawn),-5.75%,
C[C@H]1CN([C@@H](C)CO)C(=O)CCCn2cc(nn2)CO[C@@H]1CN(C)S(=O)(=O)c1ccccc1C#N,6.94%,
COC(=O)c1ccc(-c2c(-c3ccccc3)ncc3cc(OC)c(OC)cc23)cc1,12.5%,
C[C@@H]1CN([C@@H](C)CO)C(=O)CCCn2nncc2CO[C@H]1CN(C)C(=O)Nc1ccc(C(F)(F)F)cc1,-7.94%,
O=C(NCc1ccccc1)C1c2ccccc2OCC(=O)N1CCCN1CCOCC1 (stereo not drawn),8.29%,
COc1ccc(Nc2ccc3ccccc3c2)cc1,-22.5%,
Cn1c(COc2ccc(Cl)cc2)nc2ccccc2c1=O,4.13% [at 9.24 µM],

Compound,"activity, negative = toxicity",Potency
Clc1ccccc1Nc1nc(NCc2cccs2)nc2ccsc12,1.77%,
Cc1ccc(-c2nc3c(C)cc(Br)cn3c2Cc2ccccc2)cc1,2.06%,
C[C@H](CO)N1C[C@H](C)[C@H](CN(C)C(=O)Nc2ccc3c(c2)OCO3)Oc2ncc(Br)cc2C1=O,8.51%,
COC(=O)Cn1cc(/C=C/[N+](=O)[O-])c2ccccc21,,23.1 µM (active)
OC(c1ccc(F)cc1)c1ncc(-c2cccc(C(F)(F)F)c2)[nH]1 (stereo not drawn),0%,
c1ccc(CNCc2ccc(CNCc3ccccc3)cc2)cc1,-9.72%,
Clc1ccc(-c2cc(C3CCNCC3)[nH]n2)c(Cl)c1,,23.1 µM (active)
CCC(=O)c1ccc(N2CCN(C(=O)c3cc([N+](=O)[O-])ccc3F)CC2)c(F)c1,2.7%,
Cc1ccc(Cc2c(-c3ccc(Cl)cc3)nc3c4ccccc4ccn23)cc1,-8.7%,
C[C@H]1Cn2cnc(C(=O)N[C@H](C)c3ccccc3)c2C(=O)N1,1.93%,
O[C@@H]1C[C@H](c2ccccc2)N(Cc2cccs2)C[C@H]1n1cc(C2CC2)nn1,7.32%,
O=C(NCCc1ccccc1)c1cccc(NC(=O)c2ccccc2)c1,-1.11%,
CCc1c(N=O)c(-c2ccccc2)n(O)[n+]1[O-],-7.78%,
Nc1nonc1-c1nc2ccccc2n1Cc1ccc(F)cc1,-6.38%,
Nc1ncnc2c1ncn2[C@@H]1O[C@H](C(=O)NCC(F)(F)F)[C@@H](O)[C@H]1O,15.9%,
CN(C)C(CNC(=O)c1cc2ccccc2o1)c1ccccc1 (stereo not drawn),3.28%,
CC1=C(C(=O)N2CCOCC2)CC(CC(=O)NCc2ccco2)C(=O)N1Cc1ccc(F)cc1 (stereo not drawn),-4.3%,
COc1ccc2c(c1)c(=Cc1ccc(N(C)C)cc1)c1cc(-c3ccccc3)[n+](C)n12,,5.17 µM (active)
Oc1ccc(/C=N/Nc2nc(-c3ccccc3F)nc3ccccc23)c(O)c1,,11.6 µM (active)
Cc1ccc(OCC(=O)OC(C)CN(C)Cc2ccccc2)cc1 (stereo not drawn),-2.84%,
COc1ccc(C(C(O)C(=O)c2c[nH]c3ccccc23)N2CCN(c3ccccc3)CC2)cc1 (stereo not drawn),-16.4%,
CCc1noc(C)c1C(=O)NNC(=O)c1ccc(F)cc1,-1.3%,
Cc1cccnc1NC(=O)c1cccc(S(=O)(=O)N2CCN(c3ccc(F)cc3)CC2)c1,,29.1 µM (active)
CC(C)(C)N1C(=O)c2c(C(=O)OCc3ccccc3)[nH]c(-c3ccccc3)c2C1=O,17.4%,
